The structures appear in SMILES notation. Records with an inconclusive call do not appear. Unmarked numbers belong to inactive results. Activity calls are given as the source filed them. Calls follow the shape of the dose curve; as a rule, active = well fitted curve in the direction sought with a large enough effect; inconclusive = small, poorly fitted or top-dose-only effect, or another doubt; inactive = no such curve, though single readings can be large; an effect the other way counts as inactive or inconclusive.

In one assay the test system is MCC-26. Description: qHTS assay to identify novel small-molecules to repurpose for Merkel cell carcinoma treatment (AID 1296009). Also: nearly all actives have a fitted effect of over 60% in size. To be noted: MCC and control cell lines, CellTiter-Glo viability, 72 h; series mostly up to 46 µM. The gist of the method: (§1)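 After compound transfer in DMSO, plates were kept 72 hr at 37 degree celsius. Luminescent ATP signal from CellTiter-Glo served as viability measure, normalized against DMSO and no-cell controls.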

In the next assay the test system is MKL-1. The assay is described as above. The following applies: MCC and control cell lines, CellTiter-Glo viability, 72 h; series mostly up to 46 µM. The gist of the method:
as §1
A general note: Cellular ATP, detected with luciferase, serves as a proxy for viable cell number.

The test system of the next assay is MKL-2. The assay is described as above. To be noted: MCC and control cell lines, CellTiter-Glo viability, 72 h; series mostly up to 46 µM. In a few lines:
as §1

In the next assay the test system is NIH3T3. The assay is described as above. To be noted: MCC and control cell lines, CellTiter-Glo viability, 72 h; at 44.8 µM (top of the series) unless noted. In a few lines:
as §1

The test system of a further assay is UISO. The description is as above. To be noted: MCC and control cell lines, CellTiter-Glo viability, 72 h; series mostly up to 46 µM. The gist of the method:
as §1

In another assay the test system is WaGa. The assay is described as above. The following applies: MCC and control cell lines, CellTiter-Glo viability, 72 h; series mostly up to 46 µM. The gist of the method: as §1
Another assay relates to C33A. Description: Primary qHTS to identify gynecologic anti-cancer compounds using libraries of approved drugs and bioactive compounds (AID 1345084). Also: nearly all actives have a fitted effect of over 55% in size. To be noted: Gynecologic cancer cell panel viability, ATPlite luminescence, 48 h; series mostly up to 57.5 µM. The gist of the method: (§2)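 Cells, 1,000 per well, plated 16 h, then exposed 48 h at 37 C to compounds. Viability by ATPlite luminescence after 15 min at room temperature.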

A further assay has as its system CAOV3. The description is as above. To be noted: Gynecologic cancer cell panel viability, ATPlite luminescence, 48 h; series mostly up to 57.5 µM. The gist of the method:
as §2

The subject of the next assay is CASKI. Described as above. The following applies: Gynecologic cancer cell panel viability, ATPlite luminescence, 48 h; series mostly up to 57.5 µM. In a few lines: as §2
The subject of the next assay is Es-2. Described as above. The following applies: Gynecologic cancer cell panel viability, ATPlite luminescence, 48 h; series mostly up to 57.5 µM. The gist of the method: as §2
The next assay has as its system HeLa. The assay is described as above. The following applies: Gynecologic cancer cell panel viability, ATPlite luminescence, 48 h; series mostly up to 57.5 µM. The gist of the method: as §2
For the next assay, the system named is Hek293T. Described as above. The following applies: Gynecologic cancer cell panel viability, ATPlite luminescence, 48 h, control line for the selectivity index; series mostly up to 57.5 µM. The gist of the method:
as §2

A further assay deals with JEG-3. Described as above. To be noted: Gynecologic cancer cell panel viability, ATPlite luminescence, 48 h; series mostly up to 57.5 µM. The gist of the method:
as §2

The test system of a further assay is OV90. The description is as above. To be noted: Gynecologic cancer cell panel viability, ATPlite luminescence, 48 h; series mostly up to 57.5 µM. In a few lines:
as §2

The subject of another assay is PA-1. Described as above. To be noted: Gynecologic cancer cell panel viability, ATPlite luminescence, 48 h; series mostly up to 57.5 µM. In a few lines: as §2
A further assay relates to SKOV3. The assay is described as above. The following applies: Gynecologic cancer cell panel viability, ATPlite luminescence, 48 h; series mostly up to 57.5 µM. The gist of the method:
as §2

In the next assay the test system is Tov-21-G. Described as above. To be noted: Gynecologic cancer cell panel viability, ATPlite luminescence, 48 h; series mostly up to 57.5 µM. In a few lines:
as §2

Another assay deals with Tov112D. Described as above. The following applies: Gynecologic cancer cell panel viability, ATPlite luminescence, 48 h; series mostly up to 57.5 µM. In a few lines: as §2
Assay [1] can be described thus: Drug repurposing screens with cells derived from glioblastoma tumor samples (AID 1345199). Also: nearly all actives have a fitted effect of over 40% in size. Also: potency is read from the fitted curve at half-maximal effect. To be noted: GBM patient neurospheres viability, ATP luminescence, 48 h. In a few lines:
(§3)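 Four patient lines of CD133+ GBM neurospheres were screened at several concentrations; hits were retested in those lines plus three slower-growing GBM lines, using 48-hour treatment and ATP-based viability.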

For another assay, the system named is astro. The description is as above. To be noted: viability, ATP luminescence, 48 h; series mostly up to 45.9 µM. In a few lines: as §3
Where [2] appears, read: at 45.9 µM (top of the series), tumour line B.
Setting [3] is: at 45.9 µM (top of the series), tumour line D.
Where [4] appears, read: at 46 µM (top of the series), tumour line A.
Setting [5] is: at 46.1 µM (top of the series), tumour line C.
% is scaled to controls: 0 for no effect and ±100 for the full control effect.

As for `N[C@@H](CSCCCO)C(=O)O`, the Potency entry in the assay on MCC-26, in the assay with MKL-1, with MKL-2, in the assay on UISO, in the assay on WaGa and in the assay on C33A was “inactive” each time. Moreover, the Potency entry in the assay with CAOV3, with CASKI, with Es-2, in the assay with HeLa, in the assay with Hek293T and with JEG-3 was “inactive” in each case. Also, the Potency entry in the assay with OV90, in the assay on PA-1, in the assay with SKOV3, with Tov-21-G, in the assay on Tov112D and with astro was “inactive” each time. Further, the outcome in the assay on NIH3T3 was “inactive [at 17.4 µM]”. Also, the activity, negative = cell killing in assay [1] (setting [2]) was 0.365%; in [1] (setting [3]), -10%; in assay [1] (setting [4]), -27%; in assay [1] (setting [5]) it was -8.48%.
For the compound `OCC(O)CN1CCN(c2ccccc2)CC1` (configuration not stated), the Potency entry in the assay with MCC-26, with MKL-1, with MKL-2, in the assay on UISO, in the assay with WaGa and with C33A was “inactive” throughout. For the same compound, the Potency result in the assay with CAOV3, in the assay on CASKI, with Es-2, in the assay on HeLa, with Hek293T and with JEG-3 was “inactive” each time. For the same compound, the Potency result with OV90, in the assay on PA-1, in the assay on SKOV3, in the assay on Tov-21-G, in the assay with Tov112D and with astro was “inactive” in each case. The compound was classed as inactive in the assay on NIH3T3. The activity, negative = cell killing in assay [1] (setting [2]) is -18.5%; in [1] (setting [3]) it was -7.12%; in [1] (setting [5]), -25.1%.
For `CCCCCCCCCCCCOS(=O)(=O)O`, the Potency entry in the assay with MCC-26, in the assay on MKL-1, in the assay on MKL-2, in the assay on UISO, in the assay on WaGa and with C33A was “inactive” in each case. For the same compound, the Potency entry in the assay with CAOV3, in the assay on CASKI, in the assay with Es-2, in the assay with HeLa, in the assay with Hek293T and in the assay on JEG-3 was “inactive” throughout. Further, the Potency result with OV90, with PA-1, with SKOV3, in the assay on Tov-21-G, with Tov112D and in the assay with astro was “inactive” each time. In addition, the call in the assay on NIH3T3 was inactive. Also, the activity, negative = cell killing in [1] (setting [2]) was -29.7%; in [1] (setting [3]) it was 0.019%; in [1] (setting [5]), -0.178%.
For the compound `O=c1[nH]cnc2c1ncn2[C@@H]1O[C@H](CO)[C@@H](O)[C@H]1O`, the Potency entry with MCC-26, with MKL-1, in the assay on MKL-2, in the assay with UISO, with WaGa and with C33A was “inactive” in each case. Moreover, the Potency result in the assay on CASKI, in the assay with Es-2, in the assay with HeLa, with Hek293T, in the assay on JEG-3 and with OV90 was “inactive” throughout. The Potency result in the assay with PA-1, with SKOV3, with Tov-21-G, with Tov112D and with astro was “inactive” each time. Moreover, the call in the assay with NIH3T3 was inactive. The activity, negative = cell killing is 9.46% in [1] (setting [2]), -5.06% in assay [1] (setting [3]), 7.03% in [1] (setting [4]) and 2.71% in assay [1] (setting [5]).
`CC(C)(C)NCC(O)COc1ccc(NC(=O)NC2CCCCC2)cc1` (configuration not stated): the Potency entry in the assay on MCC-26, in the assay with MKL-1, in the assay on MKL-2, in the assay on UISO, in the assay with WaGa and in the assay with C33A was “inactive” throughout. The Potency entry in the assay with CAOV3, in the assay on CASKI, with Es-2, in the assay on HeLa, with Hek293T and in the assay on JEG-3 was “inactive” throughout. For the same compound, the Potency result with OV90, in the assay on PA-1, in the assay with SKOV3, with Tov-21-G, in the assay with Tov112D and with astro was “inactive” in each case. In the assay on NIH3T3, the call was inactive. Besides, the activity, negative = cell killing in assay [1] (setting [2]) was -25.7%. In assay [1] (tumour line A), the Potency was 31.6 µM (active).
`CC12CCC(CC1)C(C)(C)O2`: the Potency result in the assay with MCC-26, with MKL-1, in the assay on MKL-2, in the assay on UISO, in the assay with WaGa and in the assay on C33A was “inactive” in each case. In addition, the Potency entry in the assay on CAOV3, in the assay with CASKI, in the assay on Es-2, in the assay with HeLa, in the assay with Hek293T and in the assay with JEG-3 was “inactive” each time. For the same compound, the Potency entry in the assay on OV90, with PA-1, in the assay with SKOV3, in the assay on Tov-21-G, in the assay on Tov112D and with astro was “inactive” each time. The result in the assay with NIH3T3 was inactive. Also, the activity, negative = cell killing in [1] (setting [2]) is -7.94%; in [1] (setting [3]) it was 5.35%; in [1] (setting [5]), -12.5%.
On to `COC(=O)[C@H]1[C@H]2C[C@@H]3c4[nH]c5cc(OC)ccc5c4CCN3C[C@H]2C[C@@H](OC(=O)COc2ccc(OC)cc2)[C@@H]1OC`, for which the Potency entry with MCC-26, in the assay with MKL-1, in the assay on MKL-2, in the assay with UISO, in the assay on WaGa and in the assay with C33A was “inactive” in each case. The Potency result in the assay with CAOV3, in the assay with CASKI, with Es-2, in the assay with HeLa, with Hek293T and in the assay on JEG-3 was “inactive” each time. For the same compound, the Potency entry in the assay with OV90, in the assay with PA-1, with SKOV3, in the assay on Tov-21-G, in the assay with Tov112D and in the assay with astro was “inactive” in each case. The outcome with NIH3T3 was inactive. In addition, the activity, negative = cell killing in assay [1] (setting [2]) was -20.4%. The Potency in assay [1] (tumour line A) was 11.2 µM (active).
Consider `CCN(CC)CCNC(C(=O)OCCC(C)C)c1ccccc1` (configuration not stated), for which the Potency entry in the assay with MCC-26, in the assay on MKL-1, in the assay with MKL-2, in the assay on UISO, in the assay on WaGa and with C33A was “inactive” throughout. The Potency result with CAOV3, with CASKI, with Es-2, with HeLa, with Hek293T and with JEG-3 was “inactive” in each case. Also, the Potency result in the assay with OV90, in the assay with PA-1, in the assay with SKOV3, in the assay with Tov-21-G, in the assay on Tov112D and in the assay with astro was “inactive” in each case. For the same compound, the call with NIH3T3 was inactive. In addition, the results for the activity, negative = cell killing in [1] (setting [2]) and in assay [1] (setting [5]) were -12.5% and 6.2%, respectively. In [1] (tumour line A), the Potency is 25.1 µM (active).
Regarding `c1ccc(CN(CC2=NCCN2)c2ccccc2)cc1`, the Potency entry in the assay with MCC-26, in the assay with MKL-1, in the assay on MKL-2, in the assay with UISO, in the assay on WaGa and in the assay on C33A was “inactive” each time. Besides, the Potency entry with CAOV3, in the assay on CASKI, in the assay on Es-2, in the assay with HeLa, in the assay on Hek293T and with JEG-3 was “inactive” throughout. The Potency result in the assay with OV90, in the assay on PA-1, in the assay on SKOV3, in the assay with Tov-21-G, in the assay with Tov112D and with astro was “inactive” in each case. Further, the call in the assay on NIH3T3 was inactive. In addition, the activity, negative = cell killing was -15.8% in [1] (setting [2]), -19.1% in assay [1] (setting [3]) and -20.7% in assay [1] (setting [5]).

Source of the values: PubChem BioAssay (NCATS).
